Source: PubChem BioAssay
IDE exosite FP = exo-site inhibitors of human IDE, primary screen, biochemical, fluorescence anisotropy, probe displacement | actives 6.3% (n = 17,000) | AID 1259349, 2017 | z-score at 20 µM | purified IDE, FL-6b probe fluorescence polarization; stronger effect = lower value;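 active = z-score of -3 or lower, meaning strong loss of probe binding signal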;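 also: His-tagged human IDE residues 42-1019 made in E. coli with 30 nM FL-6b probe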
* = called active by the depositor. The sample as a whole holds a higher share of hits than the screen did.

SMILES	IDE exosite FP
CC[C@H]1C/C=C\C[C@H](C(C)C)NC(=O)CCC(=O)N1	-0.163
CN(C)C(=O)c1cccc(-c2ccc(C3[C@H]4CNC[C@@H]3N4Cc3nccs3)cc2)c1 (stereo partly drawn)	0.431
N#C[C@@H]1[C@H](c2ccc(-c3ccccc3F)cc2)[C@@H](CO)N1C(=O)C1CCC1	-0.297
N#C[C@@H]1[C@@H](c2ccc(-c3ccccc3)cc2)[C@H](CO)N1C(=O)Cc1ccccc1	3.89
CS(=O)(=O)N1CC(=O)N2[C@H](CO)[C@@H](c3ccc(C#Cc4cccc(F)c4)cc3)[C@H]2C1	-1.13
CN(C[C@H]1[C@@H](c2ccccc2)[C@H](CO)N1C(=O)C1CCC1)C(=O)c1ccccn1	0.608
O=C(Nc1ccccc1F)N1CC(=O)N2[C@@H](CO)[C@H](c3ccc(C#CC4CC4)cc3)[C@@H]2C1	-1.61
Cc1ccccc1-c1ccc([C@H]2[C@H](CO)N3CCCCN(C(=O)c4cccnc4)C[C@@H]23)cc1	-3.87*
CS(=O)(=O)N1CC(=O)N2[C@H](CO)[C@@H](c3ccc(C#Cc4cccc(F)c4)cc3)[C@@H]2C1	1.45
CO[C@@H]1CN(C)C(=O)c2cc(NS(=O)(=O)CC(F)(F)F)ccc2OC[C@@H](C)NC[C@@H]1C	-0.141
O=C(C[C@H]1CC[C@@H]2NC[C@@H](O)COC[C@H]2O1)NC1Cc2ccccc2C1	0.722
COc1ccc(C#Cc2ccc([C@H]3[C@@H](CO)N4CCCCN(C(=O)c5ccncc5)C[C@@H]34)cc2)cc1	-6.59*
COc1ccc2c3c([nH]c2c1)[C@H](CO)N(C(=O)c1cnccn1)CC31CN(S(=O)(=O)c2ccccc2)C1	0.108
COc1cccc(-c2ccc([C@@H]3[C@@H](CO)N4CCCCN(S(=O)(=O)c5cccs5)C[C@@H]34)cc2)c1	-3.16*
O=C(C[C@H]1CC[C@@H](NC(=O)c2cccnc2)[C@@H](CO)O1)NCc1ccc(Cl)c(Cl)c1	0.985
COc1ccccc1-c1ccc([C@H]2[C@@H](CO)N(C(=O)C3CC3)[C@H]2C#N)cc1	-1.65
N#C[C@@H]1[C@H](c2ccccc2-c2cccc(F)c2)[C@@H](CO)N1S(=O)(=O)c1cccc(F)c1	-1.13
COc1cccc(-c2ccc([C@H]3[C@@H](CO)N4C(=O)CN(C(=O)c5ccncc5)C[C@H]34)cc2)c1	-8*
COc1ccc2c3c([nH]c2c1)[C@@H](CO)N(Cc1ccc(Cl)cc1)CC31CCN(Cc2nccs2)CC1	-0.342
CCCC#Cc1ccc([C@@H]2[C@H]3CN(C(=O)Cc4cccnc4)CC(=O)N3[C@H]2CO)cc1	-4.26*
COc1ccc2c3c([nH]c2c1)[C@H](CO)N(C(C)=O)CC31CN(C(=O)CN2CCOCC2)C1	-1.31
CC(=O)N1CCCCN2[C@H](CO)[C@@H](c3ccc(-c4cccc(C)c4)cc3)[C@@H]2C1	-3.48*
CCN(C[C@@H]1N[C@@H](CO)[C@@H]1c1ccccc1)C(=O)c1ccncc1	0.513
O=C(Nc1ccc(F)cc1)N1CC(=O)N2[C@H](CO)[C@H](c3ccc(-c4ccc(F)cc4)cc3)[C@H]2C1	0.00197
CC(C)C#Cc1ccc([C@@H]2[C@@H](CO)N3CCCCN(C(=O)NC(C)C)C[C@H]23)cc1	0.572
SMILES	IDE exosite FP
CNC(=O)C[C@@H]1CC[C@@H]2[C@@H](COc3ccc(NC(=O)c4ccccc4F)cc3C(=O)N2C)O1	-0.71
C[C@@H]1CCCCO[C@@H](CN(C)S(=O)(=O)c2cn(C)cn2)[C@H](C)CN([C@H](C)CO)C(=O)c2cc(N(C)C)ccc2O1	1.48
O=C(CC1CC1)N1CC(=O)N2[C@H](C1)[C@H](c1ccc(C#Cc3ccc(F)cc3)cc1)[C@@H]2CO	-1.67
Cc1ccc(S(=O)(=O)N(C)C[C@H]2Oc3c(NS(C)(=O)=O)cccc3C(=O)N([C@H](C)CO)C[C@@H]2C)cc1	1.42
COc1cccc(CN2CC3(CCN(S(C)(=O)=O)CC3)c3c(n(C)c4cc(OC)ccc34)[C@H]2CO)c1	-2.18
CCC(=O)N1[C@H](CO)[C@H](c2ccc(-c3ccccc3OC)cc2)[C@H]1CNC(C)=O	-8.24*
C[C@@H]1CCCCO[C@@H](CN(C)C(=O)Nc2ccc(C(F)(F)F)cc2)[C@H](C)CN([C@H](C)CO)C(=O)c2cc(NS(=O)(=O)c3cn(C)cn3)ccc2O1	0.879
Cc1cccc(-c2ccc([C@H]3[C@H](CO)N4CCCCN(C(=O)c5ccncc5)C[C@@H]34)cc2)c1	-1.39
C/C=C/c1ccc([C@H]2[C@H]3CN(C(=O)Cc4cccnc4)CC(=O)N3[C@H]2CO)cc1	-0.491
CCC(=O)N1[C@@H](CO)[C@@H](c2ccc(-c3cccc(F)c3)cc2)[C@@H]1CNC(C)=O	4.63
O=C1CN(Cc2ccc(F)cc2)C[C@H]2[C@H](c3ccc(Br)cc3)[C@H](CO)N12	-1.51
OC[C@H]1[C@@H](c2ccc(C#CC3(O)CCCC3)cc2)[C@@H]2CN(Cc3ccccc3F)CCCCN12	3.62
O=C(CC1CC1)N1CC(=O)N2[C@H](CO)[C@H](c3ccc(C#Cc4ccccc4)cc3)[C@@H]2C1	-10*
CN1C(=O)c2cc(NS(C)(=O)=O)ccc2OC[C@@H]2O[C@@H](CC(=O)NCc3ccccc3)CC[C@@H]21	-1.12
